Source: PubChem (National Center for Advancing Translational Sciences (NCATS))
Shown are actives, neighbours in structure and some others; about 0.43% of the full set was active somewhere.
aGal spleen mod: inhibitors or activators of human alpha-galactosidase in spleen homogenate; P06280; human spleen homogenate, 4MU-alpha-Gal fluorescence, 40 min; Potency, µM (titrated, usually from 80 µM), inactives show at the top dose activity change, negative = inhibition, usual class: inhibitors; actives 0.008% (n = 240,000);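 also: potency is read from the fitted curve at half-maximal effect; 0% = enzyme with vehicle and -100% = no enzyme basal signal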
Target sequence (P06280 32-429 limits assumed): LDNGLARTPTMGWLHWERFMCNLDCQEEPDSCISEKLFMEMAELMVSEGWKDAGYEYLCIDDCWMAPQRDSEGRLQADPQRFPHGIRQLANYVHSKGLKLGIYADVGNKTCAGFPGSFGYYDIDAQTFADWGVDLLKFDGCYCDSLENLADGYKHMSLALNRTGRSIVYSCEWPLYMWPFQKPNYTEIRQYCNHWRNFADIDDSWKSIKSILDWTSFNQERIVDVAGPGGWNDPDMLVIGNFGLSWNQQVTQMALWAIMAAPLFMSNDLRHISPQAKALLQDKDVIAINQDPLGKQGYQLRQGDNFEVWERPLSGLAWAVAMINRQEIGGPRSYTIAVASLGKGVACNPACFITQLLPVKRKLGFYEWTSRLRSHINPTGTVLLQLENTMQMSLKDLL
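Human spleen homogenate (1 ug) was the enzyme source, with 4-methylumbelliferyl-alpha-D-galactopyranoside (1 mM final) in pH 5.0 citrate buffer with 0.01% Tween-20. Compounds were titrated; after 40 min at 37C, NaOH/glycine stop, 4-MU fluorescence read; AC50 from Hill fits.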
GLA inh pH 4.5: alpha-galactosidase A (human) inhibition, pH 4.5; P06280; 230,000 tested, under 10 active; activity change, negative = inhibition, % at 105 µM; purified enzyme, 4-MU-alpha-Gal fluorescence, pH 4.5; AID 1467;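 also: 0% = full activity with enzyme and -100% = basal without enzyme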
GAA inh: alpha-glucosidase (human) inhibition; actives 0.005% (n = 200,000); Potency, µM (highest dose often 76.9 µM), for the others: at the top dose activity change, negative = inhibition, most hits filed as inhibitors; P10253; purified human GAA, 4-MU-alpha-glucoside fluorescence;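 also: potency is read from the fitted curve at half-maximal effect; plate controls were uninhibited enzyme wells for no effect and no-enzyme background for full effect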
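Human alpha-glucosidase, 4 nM, pre-mixed with test compounds before 400 uM 4-methylumbelliferyl substrate; 20 min room temperature at pH 5.0. Fluorescence read after pH 10 stop; AC50 values from Hill-equation fits.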
N370S GC: inhibits or activates N370S mutant glucocerebrosidase; P04062; N370S GC spleen homogenate, 4MU-glucoside fluorescence; Potency, µM (titrated, usually from 59.4 µM), without a hit: top-dose activity change, negative = inhibition, most hits filed as inhibitors; actives 0.092% (n = 330,000);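 also: potency is read from the fitted curve at half-maximal effect; 0% = full enzyme activity and -100% = no enzyme basal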
GAA glycogen: inhibitors or activators of human alpha-glucosidase glycogen cleavage; Potency, µM (titrated, usually from 76.4 µM), inactives show at the highest dose activity change, negative = inhibition, actives largely listed as inhibitors; P10253; AID 2100; actives 0.38% (n = 300,000); recombinant GAA, glycogen substrate, Amplex Red glucose oxidase fluorescence;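 also: potency is read from the fitted curve at half-maximal effect; 0% = full enzyme reaction and -100% = no-enzyme basal signal; the screen sought inhibitors and activators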
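Recombinant enzyme (4 nM final) with compounds titrated up to 77 uM and bovine liver glycogen (30 ug) in citrate pH 5.0, 0.01% Tween-20, 37 C 40 min. Released glucose detected by Amplex Red/glucose oxidase (Ex 573/Em 610); AC50 from Hill fits.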
aGlu spleen mod: lysosomal alpha-glucosidase (human) modulation; human spleen homogenate, 4-MU-alpha-glucoside fluorescence; AID 2112; Potency, µM (series often up to 79.9 µM), for the others: top-dose activity change, negative = inhibition, usual class: inhibitors; P10253; actives 0.006% (n = 240,000);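 also: potency is read from the fitted curve at half-maximal effect; 0% = enzyme with vehicle and -100% = no enzyme basal signal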
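Compounds were titrated against alpha-glucosidase in spleen homogenate at pH 5.0, with 1 mM 4-methylumbelliferyl substrate for 40 min at 37 C. Reactions were quenched with pH 10 NaOH/glycine and fluorescence measured.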
* hit, by the source's call; ? = inconclusive; . = no result given; [ ] = another dose, or the depositor's remark. Calls follow the shape of the dose curve; as a rule, active = well fitted curve in the direction sought with a large enough effect; inconclusive = small, poorly fitted or top-dose-only effect, or another doubt; inactive = no such curve, though single readings can be large; an effect the other way counts as inactive or inconclusive.

SMILES	aGal spleen mod	GLA inh pH 4.5	GAA inh	N370S GC	GAA glycogen	aGlu spleen mod
COc1ccc(OC2C=CC(C#Cc3ccc(F)cc3F)OC2CO)cc1 (centres undefined)	6%[17.5 µM]	.	.	-2%[12.8 µM]	.	0%[17.4 µM]
COc1ccc(OC)c(Cc2nnc(CCC(=O)NC(C3CC3)C3CC3)o2)c1	-8%	2	1%	-2%	11%	-2%
Nc1nc(N2CCN(c3ccccc3)CC2)n[nH]1	3%	-3	7%	9%	10µM*	9%
O=c1c(O)cccc2cc(O)c(O)c(O)c12	3%	-9	-8%	-4%	14µM*	-2%
Cc1cccc(NS(=O)(=O)c2ccc(C(=O)N3CCN(c4ccccc4O)CC3)cc2)c1C	.	.	.	-5%	4.5µM*	.
COc1cc(/C=N/NC(=O)C(=O)/C=C2\NC(C)(C)Cc3ccccc32)ccc1O	-11%	-29	.	3%	35µM*	12%
NNC(=O)CN1C(c2ccccc2)=Nc2ccc(Br)cc2C1c1ccccc1 (centres undefined)	-7%	3	-3%	40µM*	-15%	-1%
COC(=O)N[C@@H](c1cccc(F)c1)C(C(C)=O)C(=O)OC (some centres undefined)	16%	-2	.	11%	.	-11%
O=C1NCCCC2c3cc(O)c4ccccc4c3OC12N1CCCCC1 (centres undefined)	-7%	0	11%	12%	25µM*	-5%
COc1ccc(N/C(C)=C/C(=O)c2ccccc2)cc1	1%	-1	-11%	12%	-25%	-1%
Cc1ccsc1/C=N/Nc1nc2ccccc2[nH]1	0%	-1	-7%	-15%	6.3µM*	0%
COc1ccc(S(=O)(=O)c2c(C)c(NS(=O)(=O)c3ccccc3)cc(C)c2O)cc1	-1%	-1	-2%	11%	?	-4%
COc1cc(C2Sc3ccccc3NC3=C2C(=O)OC3)cc(OC)c1OC (centres undefined)	1%	-8	-8%	-27%	5%	1%
CC1CCc2c(nc3ncnn3c2NCCc2ccccc2F)C1 (centres undefined)	-12%	-5	10%	-28%	4µM*	2%
O=C(NCc1ccc(F)cc1)c1ccc(NC(=O)N2CC3CCCN3c3ccccc32)cc1 (centres undefined)	.	.	.	.	16µM*	.
O=C(NC(=S)Nc1cccc2c(O)cccc12)c1ccccc1[N+](=O)[O-]	.	.	.	-9%	10µM*	.
COc1ccc(NC(=S)N/N=C2\CC(C)(C)Oc3ccc(O)cc32)cc1	-4%	-3	-5%	-3%	8.9µM*	-2%
Cc1cc(=O)oc2cc(NC(=O)[C@H](CCCCN)NC(=O)[C@H](CC3CCCCC3)NC(=O)OCC3c4ccccc4-c4ccccc43)ccc12	-15%	.	.	-18%	.	3%
C=CCc1ccc(O)c(-c2ccc(O)c(CC=C)c2)c1	-20%	-3	.	-10%	35µM*	-11%
Cc1ccc(-c2nc3ccccn3c2Nc2ccc3c(c2)OCCO3)o1	.	.	.	.	4.5µM*	.
COc1cc(C2Nc3cccc4cccc(c34)N2)ccc1O	.	.	.	1%	3%[76.3 µM]	.
Oc1ccc(Nc2nc(NCC3CCCO3)c3ccccc3n2)cc1 (centres undefined)	6%	-2	-3%	-11%	?	1%
CCCC(=O)NC(=S)Nc1ccccc1C(=O)OC	-6%	4	1%	7%[12.8 µM]	-4%	-9%
CC1OC(OCC2OC(Oc3c(-c4ccc(O)cc4)oc4cc(O)cc(O)c4c3=O)C(O)C(O)C2O)C(O)C(O)C1O (centres undefined)	-11%	-3	.	-15%	?	-1%
Cc1c(NC(C)c2ccccc2O)c(=O)n(-c2ccccc2)n1C (centres undefined)	7%	-2	-2%	-11%	28µM*	-3%
